Among all 190,000 compounds or so, about 810 (0.43%) were called active. Rule as the data show it: active = inhibition above about 50%; inactive = the rest. Many of the other results were omitted from the sample, so actives are more common in it than they were.
Biological target: Mannose-6-phosphate isomerase (Homo sapiens) (UniProt P34949)
Assay: inhibitors of human PMI, primary screen, biochemical, fluorescence intensity, coupled assay (AID 1209);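 also: plate controls were DMSO vehicle for no effect and wells lacking substrate for full effect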
Conditions: purified PMI enzyme, at 20 µM, stronger effect = higher value

Chain of Mannose-6-phosphate isomerase (Homo sapiens) (P34949 whole entry, looked up): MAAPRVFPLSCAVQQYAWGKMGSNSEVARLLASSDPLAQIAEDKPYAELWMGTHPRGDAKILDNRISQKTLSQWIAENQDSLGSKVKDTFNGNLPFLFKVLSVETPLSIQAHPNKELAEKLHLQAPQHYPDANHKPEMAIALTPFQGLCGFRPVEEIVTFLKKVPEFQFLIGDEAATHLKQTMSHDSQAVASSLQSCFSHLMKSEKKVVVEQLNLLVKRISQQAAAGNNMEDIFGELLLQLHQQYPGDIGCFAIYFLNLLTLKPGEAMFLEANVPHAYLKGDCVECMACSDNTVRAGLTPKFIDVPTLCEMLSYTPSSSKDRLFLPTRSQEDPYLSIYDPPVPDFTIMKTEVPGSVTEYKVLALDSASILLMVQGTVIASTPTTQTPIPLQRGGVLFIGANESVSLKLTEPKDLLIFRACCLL

Compound | inhibition
O=C(Oc1ccc(C(=S)N2CCOCC2)cc1)c1ccc(Br)cc1 | 5.3% (inactive)
O=C(NCCc1c[nH]c2ccccc12)C(=O)NCC1OCCCN1S(=O)(=O)c1cccs1 (stereo not drawn) | 5.3% (inactive)
CCc1cccc(CC)c1-n1c(SCC(=O)c2c(N)n(C)c(=O)n(C)c2=O)nnc1-c1cccnc1 | 17.2% (inactive)
Cc1cc(OCC(=O)NCc2ccncc2)ccc1Cl | 1% (inactive)
COc1cc(NC(=O)C(C)Oc2ccccc2)c(C(=O)O)cc1OC (stereo not drawn) | 10.7% (inactive)
O=C(CSc1ncnc2c1oc1ccccc12)OCc1ccccc1 | 22.9% (inactive)
COC(=O)c1ccc(NC(=O)CSc2nnc(C)n2-c2ccccc2)cc1 | 9.9% (inactive)
O=[N+]([O-])c1ccc2c(c1Nc1ccccc1)=NC1(CCCCC1)N=2 | 46.2% (inactive)
COc1cc(NC(=O)CN2C(=O)CN(C)C2=O)c(C)cc1[N+](=O)[O-] | -9.8% (inactive)
C=CCn1c(NC(=O)CC)c(C(=O)OCC)sc1=S | 17.3% (inactive)
O=C(Cn1cnc2ccccc2c1=O)NCCC(=O)Nc1ccc2c(c1)OCO2 | -1.6% (inactive)
NC(=O)NC(=O)CC1S/C(=N/N=C2\CSC(=O)N2)NC1=O (stereo not drawn) | 48.8% (inactive)
CN(C)/C=N/c1ncc(C(=O)c2ccc(Cl)cc2Cl)s1 | -11.6% (inactive)
Cc1occc(=O)c1O | -5.2% (inactive)
O=C(CNc1cccc2ccccc12)c1ccc([N+](=O)[O-])cc1 | 25.3% (inactive)
Clc1ccccc1Sc1cnc2ccccc2n1 | 0.9% (inactive)
O=C(NC(=S)Nc1cc(S(=O)(=O)N2CCOCC2)ccc1N1CCOCC1)c1ccco1 | 3.9% (inactive)
OC1(c2ccccc2)CCN(Cc2ccccc2)CC1 | 57.2% (active)
Cc1cc(C)c(O)c(N)c1 | 33.4% (inactive)
Cc1cc(=O)[nH]c(Nc2cccc(C(F)(F)F)c2)n1 | -10.3% (inactive)
Cc1cc(C(=O)N/N=C/c2cc(N=Nc3ccccc3)ccc2O)n[nH]1 | 4.9% (inactive)
Cc1nc(NC(=O)c2ccccc2)sc1-c1csc(Nc2ccc(F)cc2)n1 | 45% (inactive)
Nc1cnn(Cc2ccccc2F)c1 | 18.2% (inactive)

Compound | inhibition
COC(=O)c1nc(-c2ccccc2)oc1N1CCOCC1 | -4.7% (inactive)
CC1(C)OC(=O)C(=Cc2ccc(-c3ccc(Cl)c(C(=O)O)c3)o2)C(=O)O1 | -12.1% (inactive)
COCCN(CCOC)S(=O)(=O)c1ccc(C(=O)Nc2sc3c(c2C(N)=O)CCCCC3)cc1 | 3.2% (inactive)
Cc1ccc(-c2nnc3sc(C4COc5ccccc5O4)nn23)cc1 (stereo not drawn) | 3.9% (inactive)
O=C(NCc1cccnc1)c1ccc(COc2ccc3c(c2)CCC3)o1 | 11% (inactive)
Cc1ccc2c(C(=O)CN3CCN(c4ccccc4)CC3)c(C)[nH]c2c1 | -4.7% (inactive)
O=C(Nc1ccc(N=Nc2ccccc2)cc1)c1ccc(Cl)cc1Cl | 57.5% (active)
COc1ccc(N2CCC(CNC(=O)Nc3ccc(C)c(C)c3)C2)cc1 (stereo not drawn) | 43.1% (inactive)
O=C(CSc1nc2ccccc2o1)NCC(=O)c1ccccc1 | 10.6% (inactive)
CC(=O)Nc1ccc(S(=O)(=O)Nc2ccc(F)c([N+](=O)[O-])c2)cc1 | -2.3% (inactive)
N#Cc1c(SCC(N)=O)nc(-c2ccccc2)c2c1CCCC2 | -2.9% (inactive)
Cc1ccc(NCc2ccc(O)c3ncccc23)cc1C | 55.8% (active)
CC(C)c1ccc(S(=O)(=O)/N=C2/C=C(Sc3ncn[nH]3)C(=O)c3ccccc32)cc1 | 95.1% (active)
CC(NC(=O)c1ccccc1F)c1nnc(SCC(=O)N2CCN(c3ccccc3)CC2)n1C (stereo not drawn) | -2.3% (inactive)
COc1ccc(N(CC(=O)N/N=C/c2ccc(-c3ccc([N+](=O)[O-])cc3)o2)S(=O)(=O)c2ccc(C)cc2)cc1 | -2.3% (inactive)
O=c1/c(=C\c2cccnc2)sc2nc3ccccc3n12 | 7% (inactive)
CC(C)Cc1nnc(NC(=O)CS(=O)(=O)Cc2ccccc2)s1 | -0.2% (inactive)
CC(=O)Oc1ccc2c(=O)c(-c3ccccc3)coc2c1 | -0.1% (inactive)
CCn1c(N)c(C(=O)NCC2CCCO2)sc1=S (stereo not drawn) | 70.4% (active)
C/C(=C\C(=O)OCC(=O)NCc1ccccc1)C(=O)OCC(=O)NCc1ccccc1 | 6% (inactive)
O=C(c1cnn2c(C(F)F)cc(C3CC3)nc12)N1CCOCC1 | 53.1% (active)
CCOC(=O)c1c2ccc(OCC(=O)NN)cc2n2ccccc12 | 81.3% (active)
C=C(C)CSc1nnc2n(N)c(=O)c3ccccc3n12 | -4.8% (inactive)

Compound | inhibition
CCc1nn(C(C)C(=O)N2CCN(Cc3ccccc3)CC2)c(=O)c2cc3occc3n12 (stereo not drawn) | 16.5% (inactive)
Cc1cccnc1NC(=O)C1CCN(S(=O)(=O)c2c(C)noc2/C=C/c2ccco2)CC1 | 50.7% (active)
Cc1ccc(C)c(NC(=O)CSc2nnc(C)c(=O)n2N)c1 | -3% (inactive)
COC(=O)C1=C(C(=O)OC)SC(=C2C(=S)C(C)(C)N(C(=O)CC(C)C)c3ccccc32)S1 | 38.8% (inactive)
CS(=O)(=O)N(CC(=O)Nc1ccc(S(=O)(=O)N2CCCC2)cc1)c1ccccc1F | 2.4% (inactive)
CCCn1c(NCc2ccco2)nc2c1c(=O)n(C)c(=O)n2C | -8.2% (inactive)
CCn1c(SCC(=O)N2CCCc3ccccc32)nnc1-c1ccoc1C | -2.9% (inactive)
COC(=O)C(C(=O)OC)=C(/C=C/C=C/N(C)C)N(C)C | 2.5% (inactive)
O=C(O)CNC(=O)CC1S/C(=N/N=C2\CSC(=O)N2)NC1=O (stereo not drawn) | 59.9% (active)
Cc1cc(C)n(CC(=O)N/N=C/c2ccc3c(c2)OCO3)n1 | 12.1% (inactive)
COc1ccc(Cn2c(-c3ccc(Br)cc3)c[n+]3ccccc23)cc1 | -1.6% (inactive)
CCC(CC(C)(C)O)C(=O)NNC(=S)Nc1ccccc1 (stereo not drawn) | 3.1% (inactive)
CCC(C)C(=O)N1c2ccccc2C(=C2SC(C(=O)OC)=C(C(=O)OC)S2)C(=S)C1(C)C (stereo not drawn) | 63.8% (active)
CCOc1ccc2c(c1)n([O-])c1c([n+]2=O)CCCC1 | 56.8% (active)
Cc1cc(Oc2ccccc2)nc(SCC(N)=O)n1 | -2% (inactive)
COc1cc(CNc2ccc(N3CCCC3)cc2)ccc1OCc1ccccc1F | 29.9% (inactive)
CCc1ccc(NC(=S)Nc2ccc(S(=O)(=O)Nc3ncccn3)cc2)cc1 | -1.7% (inactive)
Oc1ccc(/C=N/NC(=S)Nc2cccnc2)cc1O | 43.5% (inactive)
Cc1ccc(S(=O)(=O)/N=C(/c2ccc(F)cc2)N2CCCC2)cc1 | 7.2% (inactive)
CN1Cc2sc(N)c(C#N)c2CC1(C)C | -8.4% (inactive)
COc1cccc(C(c2sc3nc(C)nn3c2O)N2CCC3(CC2)OCCO3)c1 (stereo not drawn) | 5.1% (inactive)
COc1ccc(CNC(=O)C/C(C)=N/NC(=O)Cc2ccc(OC)cc2)cc1 | -4% (inactive)
